Values without a mark were called inactive. Inconclusive results are not listed. The source made the active and inactive calls. Unless noted, calls come from the whole dose curve; as a rule, active = well fitted curve in the direction sought with a large enough effect in the repeat runs; inconclusive = weak or mixed curves; inactive = no such curve, though single readings can be large; an effect the other way counts as inactive or inconclusive.

This note sets out measurements from PubChem BioAssay (Tox21).

Test [1] concerns the target Thyrotropin receptor (Homo sapiens) (UniProt P16473). The test is described as follows: qHTS assay to identify small molecule agonists of the thyroid stimulating hormone receptor (TSHR) signaling pathway (AID 1224843; calls by dose curve; note: nearly all actives have a fitted effect of over 45% in size). The essentials: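 TSHR-expressing HEK293 cells (800 per well) were exposed to compounds for 30 min at room temperature. cAMP was then detected by HTRF competition with cAMP-d2 and anti-cAMP cryptate, read after 1 h at room temperature. Fifteen concentrations, triplicate.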
Background: qHTS replaces the single test concentration by a dilution series.

The nature of test [2]: qHTS assay to identify small molecule agonists of the hypoxia (HIF-1) signaling pathway - cell viability counter screen (AID 1224844; calls by dose curve; note: nearly all actives have a fitted effect of over 50% in size). An outline of the steps:
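Cells (HRE-bla ME-180, 2,000 per well) sat 5 hrs at 37C, got compound for 17 hrs, were read for CCF4-AM FRET, and were finally lysed with CellTiter-Glo for a 30 min room-temperature luminescence read.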

Test [3] is described as follows: qHTS assay to identify small molecule agonists of H2AX (AID 1224845; active = well fitted activation curve with a large enough effect in the signal ratio in the repeat runs, not every such curve was filed as active; the % refers to the signal ratio). An outline of the steps:
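Wild-type CHO-K1 cells plated overnight, then exposed 3 hr at 37C to compounds at 15 concentrations (0.76% DMSO). Lysed, then HTRF anti-pH2AX(S139)-cryptate/anti-H2AX-d2 detection after 24 hr at room temperature; emissions 665 and 620 nm.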

The nature of test [4]: qHTS assay to identify small molecule agonists of the hypoxia (HIF-1) signaling pathway (AID 1224846; active = well fitted activation curve with a large enough effect in the signal ratio in the repeat runs, not every such curve was filed as active; the % refers to the signal ratio). The essentials: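 A low-serum medium (0.5% dialyzed FBS) holding 2,000 HRE-bla ME-180 cells per well is preincubated for 5 hrs, dosed with compounds by pintool, and kept a further 17 hrs at 37C, 5% CO2 before CCF4-AM FRET detection of beta-lactamase.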
The nature of test [5]: qHTS assay to identify small molecule agonists of H2AX - cell viability counter screen (AID 1224847; calls by dose curve; note: top concentration of the series differs between compounds; nearly all actives have a fitted effect of over 30% in size). An outline of the steps:
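CHO-K1 cells plated overnight at 37C, then exposed 3 h at 37C to compounds at 15 concentrations (0.76% DMSO final). Viability by CellTiter-Glo luminescence after 30 min at room temperature.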

Test [6] can be described thus: qHTS RealTime-Glo MT Cell Viability Assay in HepG2 cells - 24 hour (AID 1224867). Note: nearly all actives have a fitted effect of over 50% in size. An outline of the steps: (§1)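 Luminescence read-out: viable HepG2 cells reduce a prosubstrate to a NanoLuc substrate, giving a signal proportional to live cell number. Reads taken at 0, 8, 16, 24, 32 and 40 h of compound exposure at 37 C.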
Test [7] in a line: A CellTox Green Cytotoxicity Assay to monitor cytotoxicity in HEK293 cells - 0 hour (AID 1224869). Note: nearly all actives have a fitted effect of over 50% in size. The essentials: (§2)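 Fluorescence intensity, read at 0, 8, 16, 24, 32 and 40 h of compound treatment, reflected dye binding to DNA of dead HEK293 cells; compounds (23 nL, DMSO) were added 5 h after plating cells with reagent.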
Test [8] can be described thus: qHTS RealTime-Glo MT Cell Viability Assay in HepG2 cells - 40 hour (AID 1224870). Note: nearly all actives have a fitted effect of over 50% in size. An outline of the steps:
(§3)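 HepG2 cells mixed with RealTime-Glo MT reagents (NanoLuc plus cell-permeant prosubstrate) were seeded at 600 cells/well, incubated 5 h at 37 C/5% CO2, then pinned with compounds in DMSO; nonlytic luminescence tracked viability during 40 h treatment.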

Test [9] is described as follows: A CellTox Green Cytotoxicity Assay to monitor cytotoxicity in HEK293 cells - 40 hour (AID 1224871). Note: nearly all actives have a fitted effect of over 45% in size. Note: potency is the fitted concentration of half-maximal effect. The essentials:
as §2

A short description of test [10]: qHTS RealTime-Glo MT Cell Viability Assay in HEK293 cells - 16 hour (AID 1224872). The essentials:
(§4)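 Nonlytic real-time viability readout: viable cells convert prosubstrate to NanoLuc substrate, giving luminescence proportional to live cell number. HEK293, 600 cells/well, compound added after 5 h, continuous culture at 37 C.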

Test [11] can be described thus: qHTS RealTime-Glo MT Cell Viability Assay in HepG2 cells - 8 hour (AID 1224873). Note: nearly all actives have a fitted effect of over 55% in size. The essentials:
as §3

Test [12] is described as follows: A CellTox Green Cytotoxicity Assay to monitor cytotoxicity in HepG2 cells - 16 hour (AID 1224876). Note: nearly all actives have a fitted effect of over 45% in size. The essentials: (§5)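 Using 1536-well format, dye-containing HepG2 suspension was seeded, allowed 5 h at 37 C/5% CO2, dosed by pintool with compounds, positive and negative controls, and imaged for fluorescence across 40 h.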
Test [13] is described as follows: qHTS RealTime-Glo MT Cell Viability Assay in HepG2 cells - 32 hour (AID 1224877). Note: nearly all actives have a fitted effect of over 55% in size. The essentials: as §1
The nature of test [14]: A CellTox Green Cytotoxicity Assay to monitor cytotoxicity in HepG2 cells - 24 hour (AID 1224878). Note: nearly all actives have a fitted effect of over 45% in size. An outline of the steps: as §5
Test [15] can be described thus: A CellTox Green Cytotoxicity Assay to monitor cytotoxicity in HepG2 cells - 40 hour (AID 1224879). Note: nearly all actives have a fitted effect of over 40% in size. The essentials:
as §5

The nature of test [16]: qHTS assay to identify small molecule antagonists of the estrogen related receptor (ERR) signaling pathway from Tox21 library (AID 1224848). Note: nearly all actives have a fitted effect of over 50% in size. The essentials:
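Cells: ERR line, 2,000/well; 6 h preincubation 37 C/5% CO2. Cpd in DMSO via pin tool; 18 h, 37 C. ONE-Glo, 30 min RT, luminescence.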

Test [17] is described as follows: qHTS assay to identify small molecule agonists of the estrogen related receptor (ERR) signaling pathway from Tox21 library (AID 1224849; calls by dose curve; note: nearly all actives have a fitted effect of over 15% in size). To be noted: ERR reporter cell line, ONE-Glo luciferase, 18 h; at 92.4 µM (top of the series) unless noted. The essentials:
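Screening used an NTP-provided ERR luciferase cell line. Compounds in DMSO were added 6 h after seeding and left 18 h at 37 C before a 30 min ONE-Glo step and luminescence reading.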

Test [18] can be described thus: qHTS RealTime-Glo MT Cell Viability Assay in HEK293 cells - 32 hour (AID 1224868). The essentials: as §4
Test [19] can be described thus: qHTS RealTime-Glo MT Cell Viability Assay in HEK293 cells - 40 hour (AID 1224874). Note: nearly all actives have a fitted effect of over 50% in size. To be noted: RealTime-Glo luminescence; max response: hits give low values. The essentials:
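Viable HEK293 cells reduce a cell-permeant prosubstrate; the product diffuses out and is consumed by NanoLuc in the medium to give light. Compounds went in after a 5 h incubation and plates were read over the treatment course.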

Test [20] in a line: A CellTox Green Cytotoxicity Assay to monitor cytotoxicity in HEK293 cells - 24 hour (AID 1224875). Note: nearly all actives have a fitted effect of over 45% in size. An outline of the steps: as §2
% is set by controls: 0 for no effect and ±100 for the full control effect.

Chain of Thyrotropin receptor (Homo sapiens) (P16473 whole entry, looked up): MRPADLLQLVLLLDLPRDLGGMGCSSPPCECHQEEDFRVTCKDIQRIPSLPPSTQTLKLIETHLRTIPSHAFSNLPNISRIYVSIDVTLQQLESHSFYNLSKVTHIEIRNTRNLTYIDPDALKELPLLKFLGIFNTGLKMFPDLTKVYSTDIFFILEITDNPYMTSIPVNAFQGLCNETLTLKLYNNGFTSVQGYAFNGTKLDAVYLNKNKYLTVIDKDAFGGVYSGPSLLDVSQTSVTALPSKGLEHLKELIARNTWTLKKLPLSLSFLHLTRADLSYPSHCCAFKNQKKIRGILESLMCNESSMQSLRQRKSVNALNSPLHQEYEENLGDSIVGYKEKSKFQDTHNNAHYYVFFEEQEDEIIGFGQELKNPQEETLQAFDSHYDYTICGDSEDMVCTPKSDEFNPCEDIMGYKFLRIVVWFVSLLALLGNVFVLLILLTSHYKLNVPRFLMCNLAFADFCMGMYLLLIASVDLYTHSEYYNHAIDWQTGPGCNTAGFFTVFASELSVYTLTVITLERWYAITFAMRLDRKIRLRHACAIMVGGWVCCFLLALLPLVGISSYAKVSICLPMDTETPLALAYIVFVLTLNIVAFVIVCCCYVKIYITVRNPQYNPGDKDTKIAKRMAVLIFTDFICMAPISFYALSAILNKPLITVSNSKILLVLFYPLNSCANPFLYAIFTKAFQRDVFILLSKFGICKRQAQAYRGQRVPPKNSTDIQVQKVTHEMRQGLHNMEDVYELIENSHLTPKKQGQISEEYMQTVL

Consider `CC(=O)OCC(=O)[C@@]12OC(C)(C)O[C@@H]1C[C@H]1[C@@H]3C[C@H](F)C4=CC(=O)C=C[C@]4(C)[C@@]3(F)[C@@H](O)C[C@@]12C`, for which the Potency result in test [1], in test [2], in test [3], in [5], in [6] and in test [7] was “inactive” each time. Also, the Potency entry in [8], in test [10], in test [11], in test [12], in test [13] and in [14] was “inactive” each time. Further, in test [15], the Potency result was “inactive”. In addition, the outcome in test [4] was inactive. The Potency in [9] was 26.8 µM (active).

With `CC(C)(C)C(=O)O`, the Potency entry in test [1], in test [2], in test [5], in test [16], in [6] and in [18] was “inactive” each time. Further, the Potency result in test [7], in [8], in [9], in [10], in test [11] and in test [12] was “inactive” throughout. For the same compound, the Potency entry in test [13], in [14] and in [15] was “inactive” throughout. Further, the compound was called inactive in test [4]. In test [17], the activity change, positive = activation was 3.7%. Also, the max response in [19] was 6.48%.

For `CN1CCCN=C1/C=C/c1cccs1`, the Potency result in [1], in test [2], in test [3], in test [5], in [6] and in test [18] was “inactive” in each case. Also, the Potency entry in [7], in test [8], in test [9], in test [10], in [11] and in [20] was “inactive” each time. The Potency result in test [12], in [13], in test [14] and in test [15] was “inactive” in each case. In addition, the max response in test [19] is 5.88%.

As for `CC(=N\O)/C(C)=N/O`, the Potency result in test [1], in [2], in [3], in test [5], in test [6] and in test [18] was “inactive” in each case. In addition, the Potency result in [7], in [8], in [9], in [10], in test [11] and in test [20] was “inactive” in each case. In addition, the Potency result in [12], in test [13], in test [14] and in [15] was “inactive” each time. Moreover, the max response in test [19] was -18.2%.

`O=C(O)c1ccccc1NCCc1ccccc1`: the Potency entry in [1], in test [2], in [5], in [16], in [6] and in test [18] was “inactive” in each case. The Potency result in [7], in [8], in test [9], in [10], in test [11] and in [20] was “inactive” each time. Further, the Potency entry in test [12], in test [13] and in test [14] was “inactive” each time. In addition, the compound was classed as inactive in test [4]. For the same compound, the max response in test [19] is -0.281%.

For the compound `CCN(Cc1cccc(S(=O)(=O)O)c1)c1ccc(C(=C2C=CC(=[N+](CC)Cc3cccc(S(=O)(=O)[O-])c3)C=C2)c2ccccc2)cc1`, the Potency entry in test [1], in test [2], in [5], in test [16], in test [6] and in [18] was “inactive” throughout. Further, the Potency result in test [7], in [8], in test [9], in test [10], in test [11] and in test [12] was “inactive” throughout. Further, the Potency result in [13], in test [14] and in test [15] was “inactive” throughout. The compound was called inactive in test [4]. Further, in [17], the activity change, positive = activation was 1.85% [at 42.5 µM]. Also, in [19], the max response is 3.22%.

On to `C[N+]1(C)CCC(=C(c2ccccc2)c2ccccc2)CC1`, for which the Potency entry in test [1], in test [2], in test [3], in test [5], in test [16] and in [6] was “inactive” throughout. For the same compound, the Potency result in test [8], in test [9], in test [10], in [11], in test [20] and in test [12] was “inactive” throughout. For the same compound, the Potency entry in test [13], in test [14] and in test [15] was “inactive” each time. Besides, the activity change, positive = activation in test [17] is -2% [at 42.5 µM]. The max response in test [19] was 7.64%.
